# PubChem BioAssay (NCATS)
# Several values for one entry are separate records, joined by “and”; a condition that tells them apart may be missing. Equal entries are not always repeated. A number with no mark means an inactive call. Inconclusive results are not listed. Where a call stands in place of a potency, no number is given. Activity calls are given as the source filed them. Unless noted, calls come from the whole dose curve; as a rule, active = well fitted curve in the direction sought with a large enough effect; inconclusive = small, poorly fitted or top-dose-only effect, or another doubt; inactive = no such curve, though single readings can be large; an effect the other way counts as inactive or inconclusive.
# Molecular target: Guanine nucleotide-binding protein G(i) subunit alpha-1 (Homo sapiens) (UniProt P63096)
# Sequence (P63096 whole entry, looked up): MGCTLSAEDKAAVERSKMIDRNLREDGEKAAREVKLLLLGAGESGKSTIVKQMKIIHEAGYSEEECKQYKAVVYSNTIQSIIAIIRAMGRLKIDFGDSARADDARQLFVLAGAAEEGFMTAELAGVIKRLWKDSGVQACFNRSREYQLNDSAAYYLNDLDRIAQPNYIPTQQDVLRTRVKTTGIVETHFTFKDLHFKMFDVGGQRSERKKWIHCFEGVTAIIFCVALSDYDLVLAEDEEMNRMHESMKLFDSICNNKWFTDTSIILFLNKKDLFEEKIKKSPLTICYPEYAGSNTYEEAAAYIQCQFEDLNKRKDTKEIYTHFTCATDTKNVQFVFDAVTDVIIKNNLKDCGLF
# Test: qHTS Assay for Inhibitors of RGS12 GoLoco Motif Activity (Green Fluorophore) (AID 879);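 note: negative values mean loss of peptide binding seen as reduced polarization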
# Conditions: Galphai1/FITC-RGS12 GoLoco peptide, fluorescence polarization; series mostly up to 57.1 µM
# Summary of the method: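 Fluorescence polarization assay: 50 nM Gαi1 with 10 nM FITC-labeled RGS12 GoLoco peptide in 10 mM Tris pH 7.5, 150 mM NaCl, 0.1 mM GDP, 0.05% NP40, 10 min at room temperature with compound.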
row,SMILES,outcome
1,COc1cc(OC)c(/C=C2/C(=O)Nc3ccccc32)c(OC)c1,inactive
2,O=c1[nH]c2cc(Cl)c(Cl)cc2[nH]c1=O,inactive
3,COC1=C(OC)C(=O)c2ccccc2C1=O,inactive
4,Clc1ccc(N2CCN(Cc3c[nH]c4ncccc34)CC2)cc1,inactive
5,NCCCS(=O)(=O)O,inactive
6,Ic1ccc(N2CCN(Cc3c[nH]c4ncccc34)CC2)cc1,inactive
7,NCCCCCCCCCCN,inactive
8,CN(C)c1nc(N)c(C(=O)N=C(N)N)nc1Cl,inactive
9,CN(C)C(N)=NCCC[C@H](N)C(=O)O,inactive
10,CN1[C@@H]2CC[C@H]1CC(OC(c1ccccc1)c1ccccc1)C2 (some centres not stated),inactive
11,NCCNC(=O)c1ncsc1-c1cccc(F)c1,inactive
12,CC1(C)CCC=[N+]1[O-],inactive
13,NO,inactive
14,CN1CCc2ccccc2Cc2[nH]c3ccccc3c2CC1,inactive
15,CCN1/C(=C/C(C)=O)Sc2ccc(OC)cc21,inactive
16,c1ccc(-c2ccccn2)nc1,inactive

row,SMILES,outcome
1,N[C@@H](CC(=O)O)C(=O)O,inactive
2,CCCCCCCC/C=C\CCCCCCCC(=O)NCCO,inactive
3,O=S(=O)(c1cccc2c(I)cccc12)N1CCCNCC1,inactive
4,C[N+]1(C)CCC(OC(=O)C(c2ccccc2)c2ccccc2)CC1,inactive
5,CC(=O)SCC[N+](C)(C)C,inactive
6,O=c1[nH]c2cc(C(F)(F)F)ccc2n1-c1cc(C(F)(F)F)ccc1O,inactive
7,C[N+](C)(CCCCCC[N+](C)(C)CCCN1C(=O)c2cccc3cccc(c23)C1=O)CCCN1C(=O)c2cccc3cccc(c23)C1=O,inactive
8,NC(=O)C(=O)O,inactive
9,NC[C@@H]1O[C@H](C23CC4CC(CC(C4)C2)C3)Cc2c1ccc(O)c2O,inactive
10,O=C(Nc1cccc(C(=O)Nc2ccc(S(=O)(=O)O)c3cc(S(=O)(=O)O)cc(S(=O)(=O)O)c23)c1)Nc1cccc(C(=O)Nc2ccc(S(=O)(=O)O)c3cc(S(=O)(=O)O)cc(S(=O)(=O)O)c23)c1,inactive
11,O=C(O)c1cc(=O)c2ccccc2[nH]1,inactive
12,CN1CCc2cc(NC(=O)Nc3cccnc3)ccc21,inactive
13,Cn1c(=O)c2[nH]c(-c3ccccc3)nc2n(C)c1=O,inactive
14,CC(C)Cc1ccc([C@H](C)C(=O)O)cc1,inactive
15,COc1ccc(/C=C/C(=O)Nc2ccccc2C(=O)O)cc1OC,inactive
16,CC(C)NC[C@H](O)COc1cccc2[nH]ccc12,inactive

# Molecular target: Cytochrome P450 3A4 (Homo sapiens) (UniProt P08684)
# Sequence (P08684 whole entry, looked up): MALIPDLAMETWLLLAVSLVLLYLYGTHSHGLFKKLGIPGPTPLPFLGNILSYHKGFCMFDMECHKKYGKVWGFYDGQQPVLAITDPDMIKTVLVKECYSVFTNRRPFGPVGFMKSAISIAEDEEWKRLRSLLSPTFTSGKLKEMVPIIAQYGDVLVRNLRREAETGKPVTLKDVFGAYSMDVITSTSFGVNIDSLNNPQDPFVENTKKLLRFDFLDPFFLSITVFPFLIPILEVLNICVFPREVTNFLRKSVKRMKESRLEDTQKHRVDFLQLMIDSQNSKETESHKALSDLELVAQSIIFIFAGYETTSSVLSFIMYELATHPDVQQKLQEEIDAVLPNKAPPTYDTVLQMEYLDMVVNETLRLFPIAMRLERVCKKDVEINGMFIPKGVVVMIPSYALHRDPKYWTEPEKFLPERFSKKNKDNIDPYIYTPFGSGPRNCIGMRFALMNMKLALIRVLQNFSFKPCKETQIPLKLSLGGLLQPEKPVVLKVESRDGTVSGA
# Test: qHTS Assay for Activators of Cytochrome P450 3A4 (AID 885); note: nearly all actives have a fitted effect of over 65% in size
# Conditions: recombinant CYP3A4, Luciferin-PPXE luminescence, 60 min; series mostly up to 57.1 µM
# Summary of the method: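 Quantitative HTS format: compounds preincubated with 20nM human CYP3A4 and Luciferin-PPXE substrate at KM, reaction started by NADPH regeneration, stopped after 60 min, luciferase luminescence read 20 min later.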
row,SMILES,Potency
1,COC1=C(OC)C(=O)c2ccccc2C1=O,inactive
2,Ic1ccc(N2CCN(Cc3c[nH]c4ncccc34)CC2)cc1,inactive
3,CN(C)c1nc(N)c(C(=O)N=C(N)N)nc1Cl,inactive
4,NCCNC(=O)c1ncsc1-c1cccc(F)c1,inactive
5,CCN1/C(=C/C(C)=O)Sc2ccc(OC)cc21,inactive
6,CCCCCCCC/C=C\CCCCCCCC(=O)NCCO,inactive
7,C[N+](C)(CCCCCC[N+](C)(C)CCCN1C(=O)c2cccc3cccc(c23)C1=O)CCCN1C(=O)c2cccc3cccc(c23)C1=O,inactive
8,NC[C@@H]1O[C@H](C23CC4CC(CC(C4)C2)C3)Cc2c1ccc(O)c2O,inactive
9,O=C(Nc1cccc(C(=O)Nc2ccc(S(=O)(=O)O)c3cc(S(=O)(=O)O)cc(S(=O)(=O)O)c23)c1)Nc1cccc(C(=O)Nc2ccc(S(=O)(=O)O)c3cc(S(=O)(=O)O)cc(S(=O)(=O)O)c23)c1,inactive
10,CN1CCc2cc(NC(=O)Nc3cccnc3)ccc21,inactive
11,COc1ccc(/C=C/C(=O)Nc2ccccc2C(=O)O)cc1OC,inactive

# Test system: not listed separately
# Test: qHTS Assay for Identification of Small Molecule Antagonists for NFkB Signaling Pathway (AID 895; active = well fitted inhibition curve with a large enough effect in the signal ratio, with a control signal flat, not every such curve was filed as active; the % refers to the signal ratio)
# Conditions: NFkB beta-lactamase reporter cells, FRET ratio 460/530, stimulated with 10 pM TNF alpha; series mostly up to 38.3 µM
# Summary of the method: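 NFkB-bla ME-180 cervical carcinoma cells with beta-lactamase reporter under NFkB response element; compounds added, then TNF alpha at 10 pM final (EC50), 5 h at 37 C. LiveBLAzer substrate 2 h, room temperature; emission 460/530 nm at 405 nm excitation.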
row,SMILES,Potency
1,COc1cc(OC)c(/C=C2/C(=O)Nc3ccccc32)c(OC)c1,inactive
2,O=c1[nH]c2cc(Cl)c(Cl)cc2[nH]c1=O,inactive
3,C[N+]1(C)CCC(OC(=O)C(c2ccccc2)c2ccccc2)CC1,inactive
4,CC(=O)SCC[N+](C)(C)C,inactive
5,Cn1c(=O)c2[nH]c(-c3ccccc3)nc2n(C)c1=O,inactive

# Test system: not listed separately
# Test: Confirmation and Secondary Assay for Modulators of Hemoglobin Beta Chain Splicing at IVS2 654 locus (AID 910);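 note: per-well total GFP intensity by laser scanning cytometry after 2-day treatment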
# Conditions: HeLa EGFP-654 splicing reporter, GFP fluorescence, 48 h; series mostly up to 46.1 µM
# Summary of the method: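 HeLa cells stably carrying EGFP interrupted by mutant beta-globin IVS2-654 intron (CMV-driven) were treated with compound for 2 days at 37C; corrected splicing was scored as total peak GFP intensity per well (488 nm excitation, 500-520 nm emission).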
row,SMILES,outcome
1,O=c1[nH]c2cc(Cl)c(Cl)cc2[nH]c1=O,inactive
2,NCCCS(=O)(=O)O,inactive
3,O=C(O)c1cc(=O)c2ccccc2[nH]1,inactive

# Test system: not listed separately
# Test: qHTS Assay for Identification of Small Molecule Agonists for Hypoxia Response Element Signaling Pathway (AID 914; active = well fitted activation curve with a large enough effect in the signal ratio, with a control signal flat, not every such curve was filed as active; the % refers to the signal ratio)
# Conditions: ME-180 (cervical carcinoma) HRE-bla reporter, beta-lactamase ratio, CoCl2, 17 h; stronger effect = higher value
# Summary of the method: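 In Opti-MEM containing 0.5% dialyzed FBS and 10 mM HEPES, ME-180 HRE-bla cells received a compound titration and EC50 CoCl2. They were incubated 17 hours, then CCF4-loaded 2.5 hours at room temperature before ratio reading.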
row,SMILES,activation
1,CN1[C@@H]2CC[C@H]1CC(OC(c1ccccc1)c1ccccc1)C2 (some centres not stated),14.9% and 19%
2,C[N+]1(C)CCC(OC(=O)C(c2ccccc2)c2ccccc2)CC1,0.751%
3,O=C(Nc1cccc(C(=O)Nc2ccc(S(=O)(=O)O)c3cc(S(=O)(=O)O)cc(S(=O)(=O)O)c23)c1)Nc1cccc(C(=O)Nc2ccc(S(=O)(=O)O)c3cc(S(=O)(=O)O)cc(S(=O)(=O)O)c23)c1,-24.7%

# Test system: not listed separately
# Test: qHTS Assay for Identification of Small Molecule Agonists for Thrombopoietin (TPO) Signaling Pathway (AID 917); note: potency is the fitted concentration of half-maximal effect
# Conditions: TPO signaling pathway reporter cells, agonist qHTS, stimulated with TPO at its EC50; series mostly up to 38.5 µM
# Summary of the method: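 Luminescence from a Glycoprotein IIb promoter–driven luciferase reporter served as read-out in murine Ba/F3 cells carrying the human TPO receptor. Cells, deprived of IL-3 overnight, received compounds with 26 pM TPO and were incubated 24 hrs at 37 C.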
row,SMILES,Potency
1,Clc1ccc(N2CCN(Cc3c[nH]c4ncccc34)CC2)cc1,inactive
2,NCCCCCCCCCCN,inactive
3,CN(C)c1nc(N)c(C(=O)N=C(N)N)nc1Cl,inactive
4,CN(C)C(N)=NCCC[C@H](N)C(=O)O,inactive
5,CN1[C@@H]2CC[C@H]1CC(OC(c1ccccc1)c1ccccc1)C2 (some centres not stated),inactive
6,CC1(C)CCC=[N+]1[O-],inactive
7,NO,inactive
8,CN1CCc2ccccc2Cc2[nH]c3ccccc3c2CC1,inactive
9,c1ccc(-c2ccccn2)nc1,inactive
10,N[C@@H](CC(=O)O)C(=O)O,inactive
11,CCCCCCCC/C=C\CCCCCCCC(=O)NCCO,inactive
12,O=S(=O)(c1cccc2c(I)cccc12)N1CCCNCC1,inactive
13,C[N+]1(C)CCC(OC(=O)C(c2ccccc2)c2ccccc2)CC1,inactive
14,CC(=O)SCC[N+](C)(C)C,inactive
15,O=c1[nH]c2cc(C(F)(F)F)ccc2n1-c1cc(C(F)(F)F)ccc1O,inactive
16,C[N+](C)(CCCCCC[N+](C)(C)CCCN1C(=O)c2cccc3cccc(c23)C1=O)CCCN1C(=O)c2cccc3cccc(c23)C1=O,inactive
17,NC(=O)C(=O)O,inactive
18,O=C(Nc1cccc(C(=O)Nc2ccc(S(=O)(=O)O)c3cc(S(=O)(=O)O)cc(S(=O)(=O)O)c23)c1)Nc1cccc(C(=O)Nc2ccc(S(=O)(=O)O)c3cc(S(=O)(=O)O)cc(S(=O)(=O)O)c23)c1,inactive
19,O=C(O)c1cc(=O)c2ccccc2[nH]1,inactive
20,CN1CCc2cc(NC(=O)Nc3cccnc3)ccc21,1.58 µM (active)
21,Cn1c(=O)c2[nH]c(-c3ccccc3)nc2n(C)c1=O,inactive
22,CC(C)Cc1ccc([C@H](C)C(=O)O)cc1,inactive
23,CC(C)NC[C@H](O)COc1cccc2[nH]ccc12,inactive
